In the library only some 19% were active in any assay of this set; here they are far more common.
HT1080 IDH1KD tx: kills HT-1080 cells with IDH1 knockdown; 360,000 tested, 2% active; Potency, µM (series often up to 46.1 µM), hits mostly cytotoxic; HT-1080 IDH1 knockdown viability, ATP luminescence, 48 h
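Cytotoxicity counter-line: IDH1KD HT-1080, 48 h, CellTiter-Glo. Curves classed by r2, magnitude and activity.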
HT1080-NT tox: kills 2HG-producing HT-1080-NT fibrosarcoma cells; HT-1080-NT fibrosarcoma viability, CellTiter-Glo ATP luminescence, 48 h; Potency, µM (top dose mostly 46.1 µM), most hits filed as cytotoxic; 360,000 tested, 1.6% active; AID 686970;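 further: NT is the 2HG producing partner of a matched IDH1 knockdown line; nearly all actives have a fitted effect of over 55% in size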
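Fibrosarcoma NT cells, 750 per well in 5% FBS RPMI, were exposed to compound for 48 hours. Viability: CellTiter-Glo luminescence.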
DT40 TDP1 CPT: DT40-hTDP1 cell growth loss with CPT | AID 686979 | chicken DT40 Tdp1-/-;hTDP1 cells + 20 nM CPT, ATP luminescence, 48 h | Potency, µM (top dose mostly 46.2 µM), actives largely listed as inhibitors | 420,000 tested, 12% active; further: nearly all actives have a fitted effect of over 55% in size
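Chicken DT40 Tdp1-/- cells stably complemented with human TDP1 were seeded at 400 cells/well in medium containing 20 nM camptothecin, exposed to pin-transferred compounds, and grown at 37 °C for at least 48 hr. Viability was read as ATP luminescence.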
DT40 TDP1 no CPT: qHTS for Inhibitors of human tyrosyl-DNA phosphodiesterase 1 (TDP1): qHTS in cells in absence of CPT. 420,000 tested, 15% active. Potency, µM (highest dose often 46.2 µM), actives largely listed as inhibitors. DT40 Tdp1-/- hTDP1 cells, no CPT, ATP luminescence, 48 h; further: nearly all actives have a fitted effect of over 55% in size
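Seeded 400 DT40-hTDP1 cells/well (vehicle DMSO, no 20 nM CPT); pinned compounds; ≥48 hr at 37 °C; CellTiter-Glo luminescence as viability measure.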
IL-1B inflam inh: inhibitors of inflammasome signaling (IL-1 beta secretion); AID 743279; 360,000 tested, 4.7% active; THP-1 LPS/ATP IL-1B secretion, AlphaLISA, 16 h; stronger effect = lower value; activity change, % at 57.5 µM; in the data active means activity change below about -50%; inconclusive means mostly about -30% to -49%
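THP-1 cells pretreated 1 hr with compounds (up to 57.5 uM final), then stimulated with LPS (250 ng/mL final) plus ATP (1.25 mM final); secreted IL-1B measured by AlphaLISA after 16 hr, decreased signal indicating inhibition.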
Hits are given with their value; n = inactive; u = inconclusive; x = not tested or not shown; ! = not confirmed by another sample. Unless noted, the call rests on the fitted dose curve; in most records, active means well fitted curve in the direction sought with a large enough effect; inconclusive means small, poorly fitted or top-dose-only effect, or another doubt; inactive means no such curve, though single readings can be large; an effect the other way counts as inactive or inconclusive.

SMILES	HT1080 IDH1KD tx	HT1080-NT tox	DT40 TDP1 CPT	DT40 TDP1 no CPT	IL-1B inflam inh
Cn1cc(CN2CCC(CO)(CCCc3ccccc3)CC2)c(-c2ccccc2)n1	n	n	16.4µM	u	n
Cc1ccccc1NC(=O)CCc1c(C)nc2c(c1C)c(=O)n(C)c(=O)n2C	x	x	n	u	x
CCCCOc1cccc(C(=O)N(Cc2sccc2C)C2CCS(=O)(=O)C2)c1 (stereo not given)	x	x	u	14.6µM	x
CCCCOc1cccc(C(=O)N(Cc2ccccc2)C2CCS(=O)(=O)C2)c1 (stereo not given)	n	n	13µM	15µM	n
Cc1ccccc1NC1=C(C(=O)c2ccccc2)N(C)S(=O)(=O)c2ccccc21	n	n	n	u	n
CCCCC(c1nnnn1CC1CCCO1)N1CCN(Cc2ccccc2)CC1 (stereo not given)	n	n	n	n	n
COc1ccccc1NC(=O)Nc1nc(CC(=O)N2CCN(c3ccccc3F)CC2)cs1	u	n	u	18µM	n
CCc1ccc(-n2c(SCC(=O)Nc3ccc(C(=O)O)cc3)nnc2-c2ccncc2)cc1	n	n	n	n	n
F[B-](F)(F)c1cc2ccccc2s1	n	n	n	n	-70
Cc1ccc(/C=C/C(=O)c2ccc(C)cc2)cc1	n	n	n	u	u
Cc1ccc(S(=O)(=O)Nc2cc3c4c(c2)CCN4C(=O)CC3)cc1	n	n	n	u	n
c1ccn2cc(-c3ccc4c(c3)OCCO4)nc2c1	u	u	15µM	26µM	n
CC1=C(c2ccc(C)cc2)S(=O)(=O)N(Cc2ccc(C(=O)Nc3ccccc3C)cc2)C1=O	x	x	7.31µM	8.2µM	x
CC1(C)[C@@H](O)CC[C@]2(C)[C@H]3C(=O)C=C4[C@@H]5C[C@@](C)(C(=O)O)CC[C@]5(C)CC[C@@]4(C)[C@]3(C)CC[C@@H]12	n	n	7.5µM!	2.37µM!	n
NS(=O)(=O)c1ccc(Nc2nc(-c3ccc(O)cc3O)cs2)cc1	n	n	n	n	-57
Oc1ccc(C[C@H]2CNCCN2CC2CCCCC2)cc1	n	n	u	16µM	n
COc1ccc(CCNC(=O)c2c(O)c3ccccc3[nH]c2=O)cc1	n	n	n	n	n
CCCNc1ncnc2nc[nH]c12	n	n	u	n	n
COC(=O)c1ccc(-c2ccc(F)cc2)nc1C	n	n	n	n	n
COc1cccc(-c2nn(C)c3sc(C(=O)N4CCOCC4)cc23)c1	n	n	n	u	n
O=C(N[C@@H](Cc1ccccc1)C(=O)OCc1ccccc1)c1nc[nH]c1C(=O)N1CCN(c2ccccc2)CC1	n	n	u	u	n
O=S(=O)(Nc1cccc(-c2ccc(N3CCOCC3)nn2)c1)c1cc(Cl)ccc1Cl	n	n	n	u	n
COc1ccc(CCC(=O)N2CCN(c3ccccc3)CC2)cc1OC	n	n	u	n	n
CCOC(=O)C1(Cc2ccccc2)CCN(Cc2cccc3c2OCO3)CC1	n	n	n	u	-53
CC(C)C(C)NC(=O)CN1C(=O)NC2(CCc3ccccc32)C1=O (stereo not given)	n	n	n	n	n
SMILES	HT1080 IDH1KD tx	HT1080-NT tox	DT40 TDP1 CPT	DT40 TDP1 no CPT	IL-1B inflam inh
COc1cc2c3nnc(-c4ccc(F)cc4)c-3cn(Cc3ccc(F)cc3)c2cc1OC	u	n	2.3µM	2.6µM	n
Cn1c(-c2cccc([N+](=O)[O-])c2)cnc1NCc1ccc(C#N)cc1	n	n	u	u	n
CCn1nc(C)c(NC(=O)/C=C/c2cnn(C)c2C)c1C	n	n	n	n	n
Cc1nn(-c2cccc(Cl)c2)c2nc(-c3cccnc3)cc(C(F)(F)F)c12	x	x	n	n	x
Cc1cc2cc(C(c3nnnn3C3CCCC3)N(Cc3cccnc3)Cc3ccco3)c(=O)[nH]c2cc1C (stereo not given)	10µM	u	u	u	u
CCOc1ccc(NC(=O)N2CCC(c3nc4ccccc4o3)CC2)cc1	n	n	u	u	n
CC(=O)c1cccc(NC(=S)NC(=O)c2cncc(Br)c2)c1	n	n	13µM	u	n
CCN(C[C@H]1N[C@@](Cc2ccccc2)(C(=O)OC)[C@H]2C(=O)N(C)C(=O)[C@@H]12)S(=O)(=O)c1ccc(OC(F)(F)F)cc1	n	n	u	16µM	n
Cc1ccc(CNc2nc3ccccc3n2C)cc1	n	n	n	u	n
COc1cc2cc(C(c3nnnn3C3CCCC3)N(C)C3CCCCC3)c(=O)[nH]c2cc1OC (stereo not given)	u	n	16µM	25µM	n
COc1cccc(N2CCN(C(=O)CSc3ccc(F)cc3)CC2)c1	n	n	n	u	n
CCN(C[C@H]1N[C@@](C)(C(=O)OC)[C@H]2C(=O)N(Cc3ccccc3)C(=O)[C@@H]12)C(=O)Nc1ccc(F)cc1	n	n	n	n	n
COCCC1CCCCN1C(=O)c1cccc(OC2CCN(S(C)(=O)=O)CC2)c1 (stereo not given)	n	n	n	n	n
COC(=O)CC1Oc2ccccc2-n2cc(-c3ccc(C)cc3)nc21 (stereo not given)	x	x	5.8µM	3.3µM	x
Cc1cccc(C)c1C(=NCCN(C)C)c1ccccc1	n	n	n	n	n
CNc1cncc(-c2cc(C)c(O)c(C)c2)n1	u	u	4.11µM	6.51µM	n
COc1ccc(-c2csc(NC(=O)CN3C(=O)NC4(CCCC4)C3=O)n2)cc1	n	n	n	n	n
O=C(CN(c1cccc(C(F)(F)F)c1)S(=O)(=O)c1ccc(Cl)c([N+](=O)[O-])c1)NCc1ccc(F)cc1	u	u	16µM	16µM	-99
Cc1ccc(Cl)c(OCCCN(C)Cc2ccccc2)c1	n	u	n	u	-77
CC(=O)N1c2ccc(S(=O)(=O)N3CCCCC3)cc2CC1C(=O)NCc1ccccc1C (stereo not given)	n	n	n	n	n
COc1cccc(-c2cnc3c(NC(C)=O)cc(-c4cccc(C(=O)N(C)C)c4)cn23)c1	n	n	u	u	n
